Data: PubChem BioAssay (NCATS)
Inconclusive results are not listed. A call without a number means that no potency is given here. A number with no mark means an inactive call. The source made the active and inactive calls. Calls follow the shape of the dose curve; as a rule, active = well fitted inhibition curve with a large enough effect; inconclusive = small, poorly fitted or top-dose-only effect; inactive = flat fitted curve, though single readings scatter.

Test: P-glycoprotein substrates identified in KB-8-5-11 adenocarcinoma cell line, qHTS therapeutic library screen (AID 1346987); also: nearly all actives have a fitted effect of over 65% in size
Conditions: KB-8-5-11 (P-gp overexpressing) viability, CellTiter-Glo, 72 h; series mostly up to 44.5 µM
Summary of the method: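 P-gp-mediated resistance screen: KB-8-5-11 cells treated 72 h with compounds in dose-response. CellTiter-Glo viability.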
Potency is read from the fitted curve at half-maximal effect.

| Compound | Potency | activity change, negative = cytotoxicity | outcome |
| --- | --- | --- | --- |
| C=CC1C(O[C@@H]2O[C@H](CO)[C@@H](O)[C@H](O)[C@H]2O)OC=C(C(=O)OC)C1Cc1nccc2c1[nH]c1ccccc12 (stereo not given in full) | inactive |  |  |
| C/C(=C/CO)CC[C@@H]1[C@@]2(C)CCC[C@](C)(C(=O)O)C2CC[C@@]1(C)O (stereo not given in full) | inactive |  |  |
| C/C=C/C=C/C=C/C(=O)O[C@@H]1[C@@H](OC)C2=C(C(=O)N(C(C)C(=O)O)C2)[C@@]2(C)CCCC(C)(C)[C@H]12 (stereo not given in full) | inactive |  |  |
| O=C(CCCCc1ccc2ccccc2c1)C(F)(F)F | inactive |  |  |
| C[C@]1(O)CC[C@@H]2C(C(=O)O)=CO[C@@H](O[C@@H]3O[C@H](COC(=O)c4ccc(O)cc4)[C@@H](O)[C@H](O)[C@H]3O)[C@@H]21 | inactive |  |  |
| CCC[C@@H]1C[C@@H](C(=O)N[C@H](C(C)Cl)[C@H]2O[C@H](SC)[C@H](O)[C@@H](O)[C@H]2O)N(C)C1 (stereo not given in full) | inactive |  |  |
| O=C1NCc2nc3ccccc3c(=O)n2C1Cc1c[nH]c2ccccc12 (stereo not given) | inactive |  |  |
| COc1ccc2cc(OCC3(C(=O)O)CN(C(=O)c4ccc(F)cc4)C3)ccc2c1 | inactive |  |  |
| CN1C(=O)N[C@@H](Cc2c[nH]c3c(Cl)cccc23)C1=O | inactive |  |  |
| COc1ccc(C(OC2OC(CO)C(O)C(O)C2O)C(C)O)cc1 (stereo not given) | inactive |  |  |
| CC1(C)CC[C@]2(C(=O)O)CC[C@]3(C)C(=CCC4[C@@]5(C)CCC(O[C@@H]6OC[C@H](O)[C@H](O)[C@H]6O[C@@H]6O[C@H](CO)[C@@H](O)[C@H](O)[C@H]6O)[C@@](C)(CO)C5CC[C@]43C)[C@@H]2C1 (stereo not given in full) | inactive |  |  |
| CC1CCC2(C(=O)OC3OC(COC4OC(CO)C(O)C(O)C4O)C(O)C(O)C3O)CCC3(C)C(=CCC4C5(C)CCC(O)C(C)(C(=O)O)C5CCC43C)C2C1(C)O (stereo not given) |  | 1.52% [at 9.29 µM] |  |
| C=C1CCC2C(C)(C)CC(=O)CC2(C)C1CCC(C)CCOC(C)=O (stereo not given) | inactive |  |  |
| CCCOc1ccn2c(C(C)=O)cc(-c3ccccc3S(C)(=O)=O)c2c1 | inactive |  |  |
| C[C@@H]1CCC2C(C)(C)[C@H](O)CC[C@]2(C)[C@@]12Cc1c(O)cc3c(c1O2)CN(CCO)C3=O (stereo not given in full) | inactive |  |  |
| COC(=O)C[C@@H]1C(C(=O)O)=CO[C@@H](O[C@@H]2O[C@H](CO)[C@@H](O)[C@H](O)[C@H]2O)/C1=C\COC(=O)/C=C\c1ccccc1 | inactive |  |  |
| COC(=O)[C@@H]1C2CC3c4[nH]c5ccccc5c4CCN3CC2CC[C@@H]1O (stereo not given in full) | inactive |  |  |
| COc1cc(O[C@@H]2O[C@H](CO)[C@@H](O)[C@H](O)[C@H]2O)c(CCC(=O)OC[C@H]2O[C@@H](Oc3cc(OC)c(C4OC(=O)C(C)(O)C4O)cc3CCC(=O)O)[C@H](O)[C@@H](O)[C@@H]2O)cc1C1OC(=O)C(C)(O)C1O (stereo not given in full) |  |  | inactive [at 9.29 µM] |
| C(#Cc1cccc(CN2CCOCC2)c1)CCN1CCCCC1 | inactive |  |  |
| COc1cc(NC(=O)c2ccccn2)ccc1Cl | inactive |  |  |

| Compound | Potency | activity change, negative = cytotoxicity | outcome |
| --- | --- | --- | --- |
| COc1cc2c(Nc3ccc(Cl)c(Cl)c3F)ncnc2cc1OCC1C[C@@H]2CN(C)C[C@@H]2C1 (stereo not given in full) | 18.4 µM (active) |  |  |
| CC[C@H]1OC(=O)[C@H](C)[C@@H](OC2C[C@@](C)(OC)[C@@H](O)[C@H](C)O2)[C@H](C)[C@@H](OC2O[C@H](C)C[C@H](NC)[C@H]2O)[C@](C)(O)C[C@@H](C)CN(C)[C@H](C)[C@@H](O)[C@]1(C)O (stereo not given in full) | inactive |  |  |
| COc1c2c(c(C)c3c1C(=O)OC3)OC1(C)CC(O)C3(O)C(C)(C)OC(=O)CCC3(C)C1C2 (stereo not given) | inactive |  |  |
| COc1cc(/C=C/C(=O)O[C@H]2[C@H](OC(=O)/C=C/c3cc(OC)c(O)c(OC)c3)O[C@H](CO[C@@H]3O[C@H](CO)[C@@H](O)[C@H](O)[C@H]3O)[C@@H](O)[C@@H]2O)ccc1O | inactive |  |  |
| COC(=O)[C@]12C(=O)C(C)=C(O)[C@@]1(C)C(C)=CC1[C@@]34CC[C@@H](OC(C)=O)C(C)(C)C3[C@H](C[C@]12C)OC4=O (stereo not given in full) | inactive |  |  |
| CN(C)C/C=C/C(=O)Nc1ccc(C(=O)Nc2cccc(Nc3ncc(Cl)c(-c4c[nH]c5ccccc45)n3)c2)cc1 | 5.17 µM (active) |  |  |
| CC(C)C1(O[C@@H]2O[C@H](CO)[C@@H](O)[C@H](O)[C@H]2O)CC=C(CO)CC1 (stereo not given in full) | inactive |  |  |
| COc1ccc([C@H]2Cc3cccc(O)c3C(=O)O2)cc1 | inactive |  |  |
| CC(=O)OCC(=O)O[C@@H]1[C@H]2[C@@H](OC(=O)c3ccccc3)[C@@H](C)C[C@]2(O)[C@H](OC(C)=O)C2(C)[C@H]3CC(C)(C)C(=O)[C@@H]3CC1(OC(C)=O)[C@@H]2OC(C)=O (stereo not given in full) | inactive |  |  |
| C=C1CC/C=C(/CO)C(=O)C[C@@H]2[C@@H]1CC2(C)C | inactive |  |  |
| CCC[C@@H]1C[C@@H](C(=O)N[C@@H]([C@H]2O[C@H](SC)[C@H](OP(=O)(O)O)[C@@H](O)[C@H]2O)[C@H](C)Cl)N(C)C1 | inactive |  |  |
| COc1cc(CC(COC2OC(CO)C(O)C(O)C2O)c2cc(/C=C/CO)cc(OC)c2O)ccc1O (stereo not given) | inactive |  |  |
| N#CCc1ccc(O)cc1O[C@@H]1O[C@H](CO)[C@@H](O)[C@H](O)[C@H]1O | inactive |  |  |
| C[C@@H]1C(=O)O[C@H]2[C@H]1CC[C@@]1(C)C(=O)C=C[C@](C)(O)[C@H]21 | inactive |  |  |
| C[C@@H]1CC[C@]2(C(=O)O[C@@H]3O[C@H](CO)[C@@H](O)[C@H](O)[C@H]3O)CC[C@]3(C)C(=CCC4[C@@]5(C)C[C@@H](O)[C@H](O)C(C)(C)C5CC[C@]43C)C2[C@]1(C)O (stereo not given in full) | inactive |  |  |
| O=C(O[C@H]1[C@@H]2C=CO[C@@H](O[C@@H]3O[C@H](CO)[C@@H](O)[C@H](O)[C@H]3O)[C@@H]2[C@@]2(CO)O[C@@H]12)c1ccc(O)cc1 | inactive |  |  |
| CC(=O)N1CCN(NC(=O)c2ccc(F)cc2)CC1 | inactive |  |  |
| C[C@@H]1CC[C@]2(C)C3(C)CC[C@@]2(OC3=O)[C@@]12C[C@H](c1ccoc1)OC2=O | inactive |  |  |
| O=C(O[C@H]1[C@@H]2C=CO[C@@H](O[C@@H]3O[C@H](CO)[C@@H](O)[C@H](O)[C@H]3O)[C@@H]2[C@@]2(CO)O[C@@H]12)c1ccc(O)c(O)c1 | inactive |  |  |
| C[C@@H]1CC[C@]2(C)C(C[C@@H](O)[C@H](O)[C@]23CO3)[C@@]1(C)CCc1ccoc1 (stereo not given in full) | inactive |  |  |
